# In PubChem BioAssay (NCATS):
# Results filed as inconclusive are left out. Values without a mark were called inactive. Activity calls are given as the source filed them. Calls follow the shape of the dose curve; as a rule, active = well fitted cell-killing curve with a large enough effect; inconclusive = small, poorly fitted or top-dose-only effect, or effect the other way; inactive = no such curve, though single readings can be large or run the other way.
# Assay: Viability qHTS for spleen associated tyrosine kinase inhibitor (SYKi) drug resistant MV4-11 cells (AID 1963824); also: nearly all actives have a fitted effect of over 35% in size
# Conditions: SYKi-resistant MV4-11 viability, CellTiter-Glo, 72 h; series mostly up to 45 µM; viability, % of control: at the top concentration
# Procedure, shortened: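 CellTiter-Glo luminescence, read 10 min after reagent addition, reports viability after a 72 hr compound exposure. Cells are an MV4-11 line made resistant to SYK inhibition, seeded at 500 per well onto compound-containing plates.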
# Potency is read from the fitted curve at half-maximal effect.
Compound,Potency,"viability, % of control"
COc1c2c(c(C)c3c1C(=O)OC3)OC1(C)CC(O)C(C(C)(C)O)C(C)(CCC(=O)O)C1C2 (stereo not drawn),3170 nM (active),
CC1(C)CC[C@]2(C(=O)O[C@@H]3O[C@H](CO)[C@@H](O)[C@H](O)[C@H]3O)CC[C@]3(C)C(=CCC4[C@@]5(C)CC[C@H](O[C@H]6O[C@H](CO)[C@@H](O)[C@H](O[C@@H]7O[C@H](CO)[C@@H](O)[C@H](O)[C@H]7O)[C@H]6O)C(C)(C)C5CC[C@]43C)[C@@H]2C1 (stereo partly drawn),,95.6% [at 9.25 µM]
C=C1C(=O)OC2C1C(O)CC1(C)C(O)CCC(C=O)C21 (stereo not drawn),16400 nM (active),
C=C(C(=O)O)[C@@H]1CC=C2CCC[C@H](C)[C@@]2(C)C1,,72.7%
Cc1ccccc1-n1c([C@H](C)Nc2nc(N)nc3nc[nH]c23)nc2cccc(C)c2c1=O,2910 nM (active),
CCC(C)C(=O)OC1CC(O)C23C4OCC5(C(O)CC2C1(C)C(O)O4)C3C(=O)C(O)C1(C)C(O)(c2ccoc2)CC2OC251 (stereo not drawn),432 nM (active),
CCCCCCCCn1cc(CN(CC)CC)c2cc(-c3cnc(N)nc3)ccc21,2590 nM (active),
C=C(C(=O)O)[C@@H]1CC[C@@]2(C)CCC[C@@](C)(O)[C@@H]2C1,,98.8%
